Measured values published in PubChem BioAssay (Tox21).
Records with an inconclusive call do not appear. Calls of active or inactive are those of the source. Unless noted, the call rests on the fitted dose curve; in most records, active means well fitted curve in the direction sought with a large enough effect in the repeat runs; inconclusive means weak or mixed curves; inactive means no such curve, though single readings can be large; an effect the other way counts as inactive or inconclusive.

Experiments:
[1] = molecular target: Retinoic acid receptor RXR-alpha (Homo sapiens) (UniProt P19793); experiment: qHTS assay to identify small molecule agonists of the RXR signaling pathway (AID 1159527; calls by dose curve; further: nearly all actives have a fitted effect of over 35% in size)
Sequence of Retinoic acid receptor RXR-alpha (Homo sapiens) (P19793 whole entry, looked up): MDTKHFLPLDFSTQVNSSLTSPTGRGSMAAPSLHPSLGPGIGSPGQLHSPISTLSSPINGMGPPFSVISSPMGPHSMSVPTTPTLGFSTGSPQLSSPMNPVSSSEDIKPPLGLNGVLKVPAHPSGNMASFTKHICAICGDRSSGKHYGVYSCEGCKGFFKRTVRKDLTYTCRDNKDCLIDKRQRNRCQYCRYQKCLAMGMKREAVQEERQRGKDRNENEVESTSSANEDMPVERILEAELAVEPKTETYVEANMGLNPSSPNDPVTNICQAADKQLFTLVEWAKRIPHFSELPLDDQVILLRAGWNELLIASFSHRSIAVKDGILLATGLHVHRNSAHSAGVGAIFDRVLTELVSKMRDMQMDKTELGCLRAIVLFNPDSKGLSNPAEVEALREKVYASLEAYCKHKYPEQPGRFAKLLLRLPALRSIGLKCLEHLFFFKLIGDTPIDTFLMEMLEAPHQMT
Procedure, shortened: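 Beta-lactamase reporter assay, agonist format. Engineered HEK 293T line, charcoal-stripped FBS at 2%, overnight (16 hr) exposure, fluorescence at 460 and 530 nm after 405 nm excitation.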

[2] = qHTS assay to identify small molecule agonists of the RXR signaling pathway - cell viability counter screen (AID 1159529);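 further: HEK 293T cells carrying an RXR-alpha UAS beta-lactamase reporter; series mostly up to about 77 µM; nearly all actives have a fitted effect of over 50% in size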
Procedure, shortened: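 Same-well viability check after the LiveBLAzer FRET read: CellTiter-Glo added, luminescence measured after 30 min at room temperature. Reporter HEK 293T cells had been treated with compounds for 16 hr following a 5 hr preincubation.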

[3] = qHTS assay to identify small molecule antagonists of the retinoid acid receptor (RAR) signaling pathway - cell viability counter screen (AID 1159551); further: nearly all actives have a fitted effect of over 35% in size
Procedure, shortened: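 Following overnight attachment, C3RL4 reporter cells received DMSO-dissolved compounds and then retinol (1 uM final). Six hours later at 37 C, ATP content was measured by CellTiter-Glo luminescence.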

[4] = qHTS assay to identify small molecule antagonists of the retinoic acid receptor (RAR) signaling pathway (AID 1159552; further: nearly all actives have a fitted effect of over 50% in size)
Procedure, shortened: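 Readout: luciferase luminescence, 30 min post-reagent at RT. Setup: C3RL4 RARE reporter cells, compounds plus retinol 1 uM final, 6 hr incubation at 37 C and 5% CO2.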

[5] = qHTS assay to identify small molecule agonists of the retinoic acid receptor (RAR) signaling pathway (AID 1159553)
Procedure, shortened: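 Cell line C3RL4, RARE luciferase reporter. Treatment: compounds in DMSO, 6 hr, 37 C, 5% CO2, after overnight plating. Detection: luminescence, 30 min RT after reagent.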
On the % scale 0 is the no-effect control and ±100 the full control effect.

CCCCCCCCCCCC
inactive: Potency [1] | Potency [2] | outcome [3] | Potency [4] | Potency [5]

CCCc1cc(C(N)=S)ccn1
inactive: Potency [1] | Potency [2] | outcome [3] | Potency [4] | Potency [5]

CC/C=C\CC/C=C/C(OCC)OCC
inactive: Potency [1] | Potency [2] | outcome [3] | Potency [4] | Potency [5]

CCCCC(CC)COC(=O)c1ccccc1O (stereo not given)
inactive: Potency [1] | Potency [2] | outcome [3] | Potency [4] | Potency [5]

Cc1cc(O)cc2c1O[C@](C)(CCC[C@H](C)CCC[C@H](C)CCCC(C)C)CC2
inactive: Potency [1] | Potency [2] | outcome [3] | Potency [4] | Potency [5]

CCCCCCCCCCCCCCCCC
inactive: Potency [1] | Potency [2] | outcome [3] | Potency [4] | Potency [5]

CC/C=C\CCOC(C)=O
inactive: Potency [1] | Potency [2] | outcome [3] | Potency [4] | Potency [5]

CN1CCN(c2cc3c(cc2F)c(=O)c(C(=O)O)cn3-c2ccc(F)cc2)CC1
inactive: Potency [1] | Potency [2] | outcome [3] | Potency [4] | Potency [5]

CC(C)(C)c1nnc(NS(=O)(=O)c2ccccc2)s1
inactive: Potency [1] | Potency [2] | outcome [3] | Potency [4] | Potency [5]

Cn1cc(S(C)=O)c(=O)c2ccc(F)cc21 (stereo not given)
inactive: Potency [1] | Potency [2] | outcome [3] | Potency [4] | Potency [5]

O=C(O)COc1nn(Cc2ccccc2)c2ccccc12
inactive: Potency [1] | Potency [2] | outcome [3] | Potency [4] | Potency [5]

CCOC(=O)C(=O)OCC
inactive: Potency [1] | Potency [2] | outcome [3] | Potency [4] | Potency [5]

C[N+](C)(C)CC(O)CC(=O)[O-] (stereo not given)
inactive: Potency [1] | Potency [2] | outcome [3] | Potency [4] | Potency [5]

CCS(=O)(=O)c1ccc(OC)c(C(=O)OC)c1
inactive: Potency [1] | Potency [2] | outcome [3] | Potency [4] | Potency [5]

CCCCCCCCCCCCCC=O
inactive: activation [1] 0.369% [at 6.98 µM] | activity change, negative = cytotoxicity [2] 1.55% [at 6.97 µM] | activity change, negative = cytotoxicity [3] 4.56% [at 8.39 µM] | activity, negative = inhibition [4] -4.55% [at 8.39 µM] | activation [5] 1.59% [at 8.36 µM]

O=Cc1cccc([N+](=O)[O-])c1
inactive: Potency [1] | Potency [2] | outcome [3] | Potency [4] | Potency [5]

CN1CC(=O)NC1=N
inactive: Potency [1] | Potency [2] | outcome [3] | Potency [4] | Potency [5]

O=C(O)CCCc1ccccc1
inactive: Potency [1] | Potency [2] | outcome [3] | Potency [4] | Potency [5]

CCCC(=O)O[C@]1(C(=O)CO)CC[C@H]2[C@@H]3CCC4=CC(=O)CC[C@]4(C)[C@H]3[C@@H](O)C[C@@]21C
inactive: Potency [1] | Potency [2] | outcome [3] | Potency [4] | Potency [5]

CC(C)=CCCC(C)CC(=O)O (stereo not given)
inactive: Potency [1] | Potency [2] | outcome [3] | Potency [4] | Potency [5]

COc1ccc2c(c1)CCCC2=O
inactive: Potency [1] | Potency [2] | outcome [3] | Potency [4] | Potency [5]

CC(=O)Nc1c(I)cc(I)c(C(=O)O)c1I
inactive: Potency [1] | Potency [2] | outcome [3] | Potency [4] | Potency [5]

CCC(=O)OC(C)c1ccccc1 (stereo not given)
inactive: Potency [1] | Potency [2] | outcome [3] | Potency [4] | Potency [5]

O=[N+]([O-])c1ccc(F)cc1F
inactive: Potency [1] | Potency [2] | outcome [3] | Potency [4] | Potency [5]

CC(C)(O)C(=O)c1ccccc1
inactive: Potency [1] | Potency [2] | outcome [3] | Potency [4] | Potency [5]

CN(C)CCCSc1ccccc1NC(=O)/C=C/c1ccccc1
inactive: Potency [1] | Potency [2] | outcome [3] | Potency [4] | Potency [5]

CC1(C)CO[C@@H](CC(=O)O)CN1
inactive: Potency [1] | Potency [2] | outcome [3] | Potency [4] | Potency [5]

COC(=O)NN
inactive: Potency [1] | Potency [2] | outcome [3] | Potency [4] | Potency [5]

N[C@@H](C(=O)N[C@@H]1C(=O)N2C(C(=O)O)=C(Cl)CS[C@H]12)c1ccccc1
inactive: activation [1] 3.92% [at 6.98 µM] | activity change, negative = cytotoxicity [2] 16.6% [at 6.97 µM] | activity change, negative = cytotoxicity [3] 2.73% [at 8.39 µM] | activity, negative = inhibition [4] -6.75% [at 8.39 µM] | activation [5] 0.152% [at 8.36 µM]

Cc1c(NC(C)C)c(=O)n(-c2ccccc2)n1C
inactive: Potency [1] | Potency [2] | outcome [3] | Potency [4] | Potency [5]

COC(=O)CC(C)=O
inactive: Potency [1] | Potency [2] | outcome [3] | Potency [4] | Potency [5]

O=C(O)Cc1ccc(CCNS(=O)(=O)c2ccc(Cl)cc2)cc1
inactive: Potency [1] | Potency [2] | outcome [3] | Potency [4] | Potency [5]

CC(=O)CC(C)(C)C1CCCCC1
inactive: Potency [1] | Potency [2] | outcome [3] | Potency [4] | Potency [5]
